Assay results: PubChem BioAssay AID588850 (Sanford-Burnham Center for Chemical Genomics, 2011)
Among all 360,000 compounds or so, about 3,100 (0.86%) were called active. The sample holds actives, similar compounds and a random draw of the others, so the mix is not that of the screen. Values without a mark were called inactive.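 The calls were made as follows: active = at least 50% inhibition at 5 µM, scaled per plate between neutral and stimulator controls; inactive = the rest.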

assay: NF-kB reporter blockers in CF airway cells – cell-based, GFP fluorescence, uHTS, primary screen (AID 588850); conditions: KKLEB NF-kB-GFP reporter, PAF-induced, GFP fluorescence overnight; at 5 µM; active compounds read high;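 also: PAF is a Pseudomonas aeruginosa culture filtrate used as stimulus; plate controls were PAF-stimulated DMSO wells for no effect and unstimulated DMSO wells for full effect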

Point of comparison: `Cc1ccc(S(=O)(=O)CCC(=O)Nc2nnc(CC(C)C)s2)cc1`, inhibition 8.1%. Against it:
- Cc1ccccc1N1C(=O)C(Oc2ccc(Cl)cc2)C1CNCC1CCCO1 (centres undefined) — lower, -17.5%
- CC(Sc1nncn1C)C(=O)Nc1ccccc1-c1ccccc1 (centres undefined) — lower, -12.2%
- Cc1cccc(N(C(=O)Cc2cccs2)C(C(=O)NCc2ccco2)c2ccncc2)c1 (centres undefined) — lower, -3.5%
- Cc1nn(C(C)C(=O)N2CCOCC2)c(=O)c2nn(-c3ccccc3)c(C)c12 (centres undefined) — lower, 1.5%
- CC(=O)Nc1ccc(S(=O)(=O)NCC2CCC(C(=O)NCCc3ccccc3)CC2)cc1 (centres undefined) — higher, 8.9%
- CC1(C(=O)NS(=O)(=O)c2ccccc2)CCN1C(=O)c1ccccc1 (centres undefined) — lower, -17.7%
- COc1cc(OC)c(C(=O)NNC(=O)c2ccc(NS(=O)(=O)c3cccs3)cc2)cc1OC — lower, 0.1%
- CCCOc1ccc(-c2c(C(=O)N/N=C/c3ccco3)nnn2-c2nonc2N)cc1 — lower, -21.8%
- Nc1nonc1-n1nnc(C(=O)N/N=C/C2CCCCC2)c1-c1ccccc1 — lower, 3.7%
- CSc1ccc(CN2CCC2(C)C(=O)Nc2ccc(C)c(O)c2)cc1 (centres undefined) — lower, 0%
- CCCc1nc(N)nc2c1C(=O)CC(C)(C)C2 — higher, 16.2%
- COc1ccc(/C=C/C(=O)c2c(O)cc(OC)cc2OC)cc1 — lower, -12.9%
- COc1ccc2cc(-c3[nH]ncc3CNCCn3nc(C)cc3C)ccc2c1 — lower, -8.4%
- CCOc1ccccc1Oc1cn[nH]c1-c1ccc(OC)cc1O — higher, 13%
- CCOc1ccc(C(C)=O)cc1CSc1nnc(-c2ccncc2)n1CCOC — lower, -0.6%
- CS(=O)(=O)N(CC(=O)Nc1ccc(F)cc1F)c1cccc([N+](=O)[O-])c1 — higher, 10.1%
- O=c1[nH]c2ccccc2n1C1CCN(CCOc2ccccc2)CC1 — lower, -0.9%
- c1ccc(CNc2ncnc3[nH]ncc23)cc1 — lower, 0.6%
- COc1ccc(CNc2nccs2)cc1 — lower, -5.6%
- Nc1ccc(S(=O)(=O)Nc2nccc(/C=C/c3ccc(Br)s3)n2)cc1 — higher, 14.6%
- Clc1ccc2nc(CSc3ccccc3)cn2c1 — lower, -13.5%
- O=C(C1CCCO1)N1CCN(C(=S)NC2CC2)CC1 (centres undefined) — lower, 3.7%
- COc1ccc(S(=O)(=O)N2CCN(CC(=O)N3CCNC3=O)CC2)cc1OC — lower, 0.2%
- COc1ccc(Br)cc1CN1CCN(C(=O)c2cccc(OC)c2OC)CC1 — higher, 18.7%
- CN(C(=O)CC1C(=O)NCCN1Cc1ccc2ccccc2c1)C1CCOCC1 (centres undefined) — higher, 15.4%
- COc1ccc(N(C(=O)c2snc(C(N)=O)c2N)C(C(=O)NC2CCCC2)c2ccco2)cc1OC (centres undefined) — lower, 6.4%
- CSc1ccccc1C(=O)Nc1cccc(C(C)=O)c1 — lower, -14.6%
- COc1ccc(NC(C(=O)Nc2cccc(C(C)=O)c2)c2ccccc2)cc1 (centres undefined) — lower, -4.2%
- CC(=O)c1cccc(NC(=S)N2CCN(S(C)(=O)=O)CC2)c1 — lower, -11.2%
- CC(=O)c1cccc(NC(=O)C2CCN(C(=O)c3ccccc3Cl)CC2)c1 — lower, 4.3%
- CCOCCCNC(=O)c1ccc(CS(=O)(=O)c2cccc(C(F)(F)F)c2)o1 — lower, -2.1%
- CC1C(=O)Nc2ccccc2N1C(=O)c1c(F)cccc1F (centres undefined) — lower, -2.1%
- COc1cccc(-c2nn(-c3ccccc3)cc2/C=C(\C#N)C(=O)NCCCn2ccnc2)c1 — lower, -21.2%
- CC1CCCC(NC(=O)COC(=O)c2ccccc2C(=O)N(C)C2CCCCC2)C1C (centres undefined) — higher, 17.7%
- C=CCN(c1ccc(C(N)=O)cc1)S(C)(=O)=O — lower, -12%
- COc1ccc(N2CCN(C(=O)COc3ccc4c(C)cc(=O)oc4c3)CC2)cc1 — lower, -21.4%
- Cc1cc(OCC(=O)N2CCN(c3ncccn3)CC2)ccc1Cl — lower, 1.3%
- CC1(C)Cc2c(sc3nc(SCC(=O)NCc4ccccc4)n(-c4ccccc4)c(=O)c23)CS1 — lower, 4.3%
- Cc1ccc(S(=O)(=O)N2CCCC2CO)cc1 (centres undefined) — lower, -11%
- CCn1ncc(Br)c1C(=O)Nc1cc(C)ccc1F — lower, 4.3%
- Cc1ccc(Cc2cnc(N)s2)o1 — lower, 4.4%
- O=C(CCc1ccccc1Cl)Nc1ccc(S(=O)(=O)Nc2nccs2)cc1 — higher, 8.7%
- COc1ccccc1/C=C/CN1CCC(CO)(Cc2ccccc2)CC1 — higher, 20.7%
- CC(C)(C)NC(=O)Cn1c(SCC(=O)Nc2nccs2)nc2ccccc21 — lower, -6.3%
- COCCCNC(=S)N1CCN(c2nc(-c3cccc(OC)c3)cs2)CC1 — lower, -8.2%
- c1ccc(C(=NNc2nc3ccccc3s2)c2ccccn2)cc1 — lower, -25.7%
- O=C(N/N=C/c1cc(Br)c(O)c([N+](=O)[O-])c1)C(O)(c1ccccc1)c1ccccc1 — lower, -3.5%
- CCOC(=O)c1ccc(-c2ccc3ncnc(N(C)Cc4sccc4C)c3c2)o1 — higher, 32.3%
- CCOC(=O)CSc1nnc(NC(=O)c2cccc(S(=O)(=O)N3CCCCC3)c2)s1 — lower, 5.1%
- O=C(Nc1nnc(-c2ccc(F)cc2)s1)c1c(F)cccc1Cl — higher, 11%
- O=C(Nc1nnc(Cc2ccc(Cl)cc2)s1)c1cccnc1 — lower, 2.8%
- CC1(C(=O)Nc2cccnc2)Cc2c(-c3ccccc3)ccnc2O1 (centres undefined) — higher, 14.4%
- Cc1ccccc1C(=O)Nc1cccc(-c2nnc(SCC(=O)O)n2C)c1 — lower, 0.8%
- C=CCn1c(SCC(=O)c2ccc(Br)cc2)nnc1C(C)NC(=O)Cc1ccc(OC)cc1 (centres undefined) — lower, -6.2%
- COCCn1c(C)cc(C(=O)CN2c3cccc4cccc(c34)S2(=O)=O)c1C — higher, 18.2%
- O=C(c1cccnc1)N(Cc1ccccc1)C(=O)c1cccnc1 — higher, 11.6%
- CCc1ccc(N(CC(=O)NCc2cccnc2)S(=O)(=O)c2ccccc2)cc1 — lower, -37.4%
- NC(=O)C[n+]1cccc(C(N)=O)c1 — lower, 0.4%
- CCNC(=O)C1CCCN(C(=O)c2ccc(OC)cc2OC)CC1 (centres undefined) — lower, -9.2%
- Cc1ccc(C2(C)NC(=O)N(CC(=O)Nc3ccccc3C(=O)N3CCCCC3)C2=O)cc1 (centres undefined) — lower, -4.5%
- O=C(NC1(C(F)(F)F)N=C2SCCN2C1=O)c1ccco1 (centres undefined) — lower, 3.6%
- COCCCN(C(=O)Cn1ncc2c(=O)oc3ccc(C)cc3c21)C(C)c1ccncc1 (centres undefined) — lower, 1.3%
- O=C(Nc1ccc2c(c1)OCO2)C1CC(c2c(F)cccc2Cl)=NO1 (centres undefined) — higher, 13.8%
- Cc1cc(C)c(-c2csc(NC(=O)CCCc3nc4ccccc4c(=O)[nH]3)n2)c(C)c1 — lower, -12.5%
- C=CCNC(=O)c1ccc2c3n(nc2c1)-c1ccc(C)cc1CO3 — lower, -75.6%
- COc1cc(OC)cc(C(=O)N[C@H](C(=O)OCC(=O)NC(C)c2ccccc2)C(C)C)c1 (some centres undefined) — higher, 21.2%
- COc1cc(OC)cc(C(=O)N[C@H](C(=O)NNC(=O)c2ccc(Br)cc2)C(C)C)c1 — lower, -8.2%
- CC(=O)NC(c1ccccc1)c1nc(-c2ccccc2C)cs1 (centres undefined) — lower, -32.5%

For `Nc1nonc1-n1nnc(C(=O)N/N=C/c2ccc(Cl)cc2)c1-c1ccc2c(c1)OCO2`, the inhibition was 52.5% (active).
For `COc1ccc(-c2cn[nH]c2-c2ccc(OC)cc2)cc1`, the inhibition was 88% (active).
For `COc1ccc(CNc2ncnc3ccccc23)cc1`, the inhibition was 51.6% (active).
For `Oc1cccc2ccc(/C=C/c3ccc(Br)s3)nc12`, the inhibition was 82.5% (active).
For `C[C@@H]1C[C@@H]2O[C@H]2/C=C\C=C\C(=O)Cc2c(Cl)c(O)cc(O)c2C(=O)O1`, the inhibition was 60.3% (active).
With `C=CCSc1nsc(NC(=O)Nc2cccc(C(C)=O)c2)n1` the inhibition was 86.3% (active).
In the case of `CCSc1nsc(NC(=O)Nc2cccc(C(C)=O)c2)n1`, the inhibition is reported as 86.3% (active).
With `Cc1c(C)c2ccc(OCC(=O)N3CCN(c4cccc(Cl)c4)CC3)cc2oc1=O` the inhibition was 63.5% (active).
With `Cc1ccc(CCC(=O)Nc2ncc(Cc3cc(Cl)ccc3Cl)s2)o1` the inhibition was 64% (active).
With `O=[N+]([O-])c1cc(Br)c(O)c(/C=N/Nc2nc3ccccc3s2)c1` the inhibition was 63.5% (active).
With `CSc1nnc(NC(=O)c2nc(S(=O)(=O)Cc3ccc(C)cc3)ncc2Cl)s1` the inhibition was 104% (active).
For `Cc1ccc(CS(=O)(=O)c2ncc(Cl)c(C(=O)Nc3nnc(C)s3)n2)cc1`, the inhibition was 92.5% (active).
In the case of `O=C(c1cccnc1)N(c1cc2sc(=O)oc2c2ccccc12)S(=O)(=O)c1ccccc1`, the inhibition is reported as 67% (active).
In the case of `Clc1ccc2c(c1)C1=C(C(c3ccncc3)O2)C(c2ccc(Br)cc2)n2ncnc2N1` (centres undefined), the inhibition is reported as 52.7% (active).
With `COc1cc(OC)cc(C(=O)N[C@H](C(=O)Nc2nc3ccccc3[nH]2)C(C)C)c1` the inhibition was 64.3% (active).
